# Data as given in the supplement of paper PMC10849652.
# About 7,900 targets were measured; listed, in parts, are those with a hit and a random draw of the rest. About 0.6% of all pairs of compound and target were hits. A number with no mark means an inactive call.
# Key:
# Test in all cases: log2 fold change, soluble protein after heating vs DMSO (PISA); higher = thermal stabilisation; K562 cells, 10 uM, 30 min; active = over 0.2 and 3.5 SD of the protein, either way, in both replicates (recomputed)
# erlotinib = compound: C#Cc1cccc(Nc2ncnc3cc(OCCOC)c(OCCOC)cc23)c1 [erlotinib]
# In short: (§1)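 Thermal stability values are relative to control samples and come from duplicates. They are expressed as log2 fold changes. For measurement, K562 cells (2×10^6 cells/mL) received 10 μM compound for 30 min, and aliquots were heated for 3 min over 48°C-58°C, pooled, and extracted at 4°C in PBS with 0.5% NP-40. Soluble protein, the supernatant after 21,000xg for 90 min, was quantified by TMTpro 16plex LC-MS/MS with equalised channel sums.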
# [1] = compound: C/C(=N\NC(=O)C1=CC(=CC=C1)S(=O)(=O)N2CCOCC2)/C3=C(C=CC(=C3)Cl)O
# In short: as §1
# [2] = compound: C1=CC(=C(C=C1Cl)C2=NC3=NC=CN=C3C(=N2)NC4=CC=NC=C4)F
# In short: as §1
# [3] = compound: C1=CC(=CC=C1C2=NC3=C(N2)C=C(C=C3)C(=O)N)OC4=CC=C(C=C4)Cl
# In short: as §1
# [4] = compound: C1=CC2=C(C=CC(=C2)/C=C\3/C(=O)NC(=NCC4=CC=CS4)S3)N=C1
# In short: as §1
# [5] = compound: C1=CC=C(C=C1)C2=NC(=C(N2)C3=CC=NC=C3)C4=CC(=C(C=C4)Cl)O
# In short: as §1
# [6] = compound: C1=CC=C2C(=C1)C3=NNC4=CC=CC(=C43)C2=O
# In short: as §1
# [7] = compound: C1CCN(C1)C(=O)NC2=CC=CC(=C2)NC3=NC=C(C(=N3)NCCC4=CN=CN4)Br
# In short: as §1
# [8] = compound: C1CN(CCC1(CC2=CC=C(C=C2)Cl)N)C3=NC=NC4=C3C=CN4
# In short: as §1
# IRAK-1-4 Inhibitor I = compound: C1COCCN1CCN2C3=CC=CC=C3N=C2NC(=O)C4=CC(=CC=C4)[N+](=O)[O-] [IRAK-1-4 Inhibitor I]
# In short: as §1
# [9] = compound: CC(=O)c1cnc2ccc(-c3cc(Cl)c(O)c(Cl)c3)nc2c1N[C@H]1CC[C@H](CN(C)C)CC1
# In short: as §1
# ralimetinib = compound: CC(C)(C)Cn1c(N)nc2ccc(-c3[nH]c(C(C)(C)C)nc3-c3ccc(F)cc3)nc21 [ralimetinib]
# In short: as §1
# [10] = compound: CC(C)(O)CC(=O)NCCn1ccc2ncnc(Nc3ccc(Oc4cccc(C(F)(F)F)c4)c(Cl)c3)c21
# In short: as §1
# [11] = compound: CC(C)C1=C2N=C(C=C(N2N=C1)NCC3=CC=CC=C3)NCCCCCCN
# In short: as §1
# [12] = compound: CC(C)C[C@@H](C=O)NC(=O)[C@H](CC(C)C)NC(=O)[C@H](CC(C)C)NC(=O)OCc1ccccc1
# In short: as §1
# pinometostat = compound: CC(C)N(C[C@H]1O[C@@H](n2cnc3c(N)ncnc32)[C@H](O)[C@@H]1O)[C@H]1C[C@@H](CCc2nc3cc(C(C)(C)C)ccc3[nH]2)C1 [pinometostat]
# In short: as §1
# [13] = compound: CC1=C(C2=C(C=C1)C(=O)C3=CC=CC=C3N2CCCN)C
# In short: as §1
# [14] = compound: C1=CC2=NC=CN=C2C=C1/C=C/3\C(=O)NC(=O)S3
# In short: as §1
# [15] = compound: CC1=C(C(CC(=O)N1)C2=CC=C(C=C2)C(F)(F)F)C(=O)NC3=C(C=C4C(=C3)C=NN4)F
# In short: as §1
# ibrutinib = compound: C=CC(=O)N1CCC[C@@H](n2nc(-c3ccc(Oc4ccccc4)cc3)c3c(N)ncnc32)C1 [ibrutinib]
# In short: as §1
# UniProt Q96MX0, sequence (Q96MX0 whole entry, looked up): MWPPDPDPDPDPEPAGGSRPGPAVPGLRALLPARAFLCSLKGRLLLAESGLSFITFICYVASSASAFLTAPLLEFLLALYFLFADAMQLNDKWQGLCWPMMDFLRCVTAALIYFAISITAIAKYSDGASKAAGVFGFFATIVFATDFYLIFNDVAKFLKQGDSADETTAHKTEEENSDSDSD
# UniProt O75503, sequence (O75503 whole entry, looked up): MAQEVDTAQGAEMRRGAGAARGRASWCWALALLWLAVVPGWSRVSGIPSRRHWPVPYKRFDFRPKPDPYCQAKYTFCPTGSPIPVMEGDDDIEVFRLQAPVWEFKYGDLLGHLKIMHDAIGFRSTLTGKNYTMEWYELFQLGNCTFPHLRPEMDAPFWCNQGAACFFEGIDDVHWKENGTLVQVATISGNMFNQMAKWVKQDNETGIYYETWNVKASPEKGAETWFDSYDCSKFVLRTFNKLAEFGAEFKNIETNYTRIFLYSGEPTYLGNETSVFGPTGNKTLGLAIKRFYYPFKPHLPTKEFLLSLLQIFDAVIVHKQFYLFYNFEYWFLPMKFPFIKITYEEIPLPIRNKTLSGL
# UniProt P24863, sequence (P24863 whole entry, looked up): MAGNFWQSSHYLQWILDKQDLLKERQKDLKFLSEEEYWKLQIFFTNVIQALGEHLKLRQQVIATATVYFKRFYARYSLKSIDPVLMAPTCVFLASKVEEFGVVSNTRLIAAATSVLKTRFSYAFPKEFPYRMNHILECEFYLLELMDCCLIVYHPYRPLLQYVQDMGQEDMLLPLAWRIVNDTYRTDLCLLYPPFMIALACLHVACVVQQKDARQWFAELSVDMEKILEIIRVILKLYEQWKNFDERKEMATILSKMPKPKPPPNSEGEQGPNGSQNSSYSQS
# UniProt Q15417, sequence (Q15417 whole entry, looked up): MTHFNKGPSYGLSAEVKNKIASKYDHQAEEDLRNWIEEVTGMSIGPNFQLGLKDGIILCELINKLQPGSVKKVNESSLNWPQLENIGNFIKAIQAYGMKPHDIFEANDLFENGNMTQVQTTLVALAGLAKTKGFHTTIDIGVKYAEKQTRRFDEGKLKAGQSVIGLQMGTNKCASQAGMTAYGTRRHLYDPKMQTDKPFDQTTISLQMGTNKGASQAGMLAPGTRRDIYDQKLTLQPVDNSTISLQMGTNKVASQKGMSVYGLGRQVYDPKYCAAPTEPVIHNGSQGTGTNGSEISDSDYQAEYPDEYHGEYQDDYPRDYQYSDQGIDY
# UniProt O95628, sequence (O95628 whole entry, looked up): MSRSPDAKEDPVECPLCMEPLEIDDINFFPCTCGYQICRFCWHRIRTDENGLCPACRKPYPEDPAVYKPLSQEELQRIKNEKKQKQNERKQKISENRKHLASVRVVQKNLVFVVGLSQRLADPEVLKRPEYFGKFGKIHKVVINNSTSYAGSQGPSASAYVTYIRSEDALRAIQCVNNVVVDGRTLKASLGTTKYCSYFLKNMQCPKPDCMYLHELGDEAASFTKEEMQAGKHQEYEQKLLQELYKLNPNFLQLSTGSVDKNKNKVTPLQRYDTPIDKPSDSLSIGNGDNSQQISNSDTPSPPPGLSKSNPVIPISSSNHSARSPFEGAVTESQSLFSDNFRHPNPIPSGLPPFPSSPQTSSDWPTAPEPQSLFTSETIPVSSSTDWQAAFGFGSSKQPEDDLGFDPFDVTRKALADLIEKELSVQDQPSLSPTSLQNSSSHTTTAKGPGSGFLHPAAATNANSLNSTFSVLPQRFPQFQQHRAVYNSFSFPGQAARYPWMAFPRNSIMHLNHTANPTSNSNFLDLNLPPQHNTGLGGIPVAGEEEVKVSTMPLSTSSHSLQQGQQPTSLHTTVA
# UniProt Q5BKX5, sequence (Q5BKX5 whole entry, looked up): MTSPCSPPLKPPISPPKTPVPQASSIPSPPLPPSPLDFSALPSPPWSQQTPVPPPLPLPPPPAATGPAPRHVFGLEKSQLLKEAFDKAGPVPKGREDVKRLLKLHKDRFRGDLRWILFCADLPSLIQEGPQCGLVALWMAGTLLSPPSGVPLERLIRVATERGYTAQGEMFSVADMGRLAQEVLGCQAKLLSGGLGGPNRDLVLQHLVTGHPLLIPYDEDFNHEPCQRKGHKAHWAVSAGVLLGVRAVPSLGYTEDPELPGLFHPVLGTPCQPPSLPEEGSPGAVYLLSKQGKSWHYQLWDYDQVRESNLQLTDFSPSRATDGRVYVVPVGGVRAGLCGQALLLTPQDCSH
# UniProt O76031, sequence (O76031 whole entry, looked up): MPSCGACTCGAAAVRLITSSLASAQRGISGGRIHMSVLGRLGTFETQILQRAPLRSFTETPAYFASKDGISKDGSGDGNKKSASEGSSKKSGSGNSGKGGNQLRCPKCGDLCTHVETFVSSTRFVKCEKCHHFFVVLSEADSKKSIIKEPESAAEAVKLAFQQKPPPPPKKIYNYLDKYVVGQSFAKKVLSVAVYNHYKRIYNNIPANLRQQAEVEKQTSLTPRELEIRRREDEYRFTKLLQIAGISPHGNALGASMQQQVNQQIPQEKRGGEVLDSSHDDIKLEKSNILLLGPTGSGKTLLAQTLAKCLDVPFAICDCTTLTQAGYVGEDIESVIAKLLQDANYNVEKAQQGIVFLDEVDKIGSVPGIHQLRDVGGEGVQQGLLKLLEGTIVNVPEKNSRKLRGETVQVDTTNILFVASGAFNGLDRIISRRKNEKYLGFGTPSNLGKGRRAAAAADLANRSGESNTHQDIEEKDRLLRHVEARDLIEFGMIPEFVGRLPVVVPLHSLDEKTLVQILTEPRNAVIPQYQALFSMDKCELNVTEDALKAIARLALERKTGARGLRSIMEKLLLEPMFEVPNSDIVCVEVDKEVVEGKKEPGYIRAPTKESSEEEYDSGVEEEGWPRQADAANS
# UniProt P51790, sequence (P51790 whole entry, looked up): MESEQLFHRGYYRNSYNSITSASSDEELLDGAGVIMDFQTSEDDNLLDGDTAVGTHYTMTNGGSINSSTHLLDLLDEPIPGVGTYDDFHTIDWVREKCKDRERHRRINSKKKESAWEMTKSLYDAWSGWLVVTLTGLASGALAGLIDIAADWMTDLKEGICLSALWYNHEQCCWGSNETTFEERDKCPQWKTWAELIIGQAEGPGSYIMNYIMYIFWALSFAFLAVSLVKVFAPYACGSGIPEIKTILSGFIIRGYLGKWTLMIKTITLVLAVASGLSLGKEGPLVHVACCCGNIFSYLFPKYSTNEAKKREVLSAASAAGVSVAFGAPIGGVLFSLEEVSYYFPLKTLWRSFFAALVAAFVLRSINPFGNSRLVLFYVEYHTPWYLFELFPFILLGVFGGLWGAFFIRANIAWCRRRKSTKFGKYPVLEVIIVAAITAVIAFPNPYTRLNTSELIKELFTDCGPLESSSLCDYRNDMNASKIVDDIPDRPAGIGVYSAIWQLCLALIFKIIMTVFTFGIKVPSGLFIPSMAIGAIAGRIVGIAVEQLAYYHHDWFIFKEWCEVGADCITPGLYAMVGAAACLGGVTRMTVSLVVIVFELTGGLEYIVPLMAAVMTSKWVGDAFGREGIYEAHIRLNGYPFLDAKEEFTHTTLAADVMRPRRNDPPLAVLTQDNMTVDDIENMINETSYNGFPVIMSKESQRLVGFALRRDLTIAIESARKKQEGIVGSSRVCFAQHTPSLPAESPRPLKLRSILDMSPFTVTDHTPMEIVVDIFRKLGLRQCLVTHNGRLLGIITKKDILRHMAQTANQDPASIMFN
# UniProt O75956, sequence (O75956 whole entry, looked up): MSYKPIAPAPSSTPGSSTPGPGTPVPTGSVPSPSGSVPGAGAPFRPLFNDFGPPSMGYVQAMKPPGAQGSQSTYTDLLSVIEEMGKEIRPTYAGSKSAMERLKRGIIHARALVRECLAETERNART
# UniProt O75122, sequence (O75122 whole entry, looked up): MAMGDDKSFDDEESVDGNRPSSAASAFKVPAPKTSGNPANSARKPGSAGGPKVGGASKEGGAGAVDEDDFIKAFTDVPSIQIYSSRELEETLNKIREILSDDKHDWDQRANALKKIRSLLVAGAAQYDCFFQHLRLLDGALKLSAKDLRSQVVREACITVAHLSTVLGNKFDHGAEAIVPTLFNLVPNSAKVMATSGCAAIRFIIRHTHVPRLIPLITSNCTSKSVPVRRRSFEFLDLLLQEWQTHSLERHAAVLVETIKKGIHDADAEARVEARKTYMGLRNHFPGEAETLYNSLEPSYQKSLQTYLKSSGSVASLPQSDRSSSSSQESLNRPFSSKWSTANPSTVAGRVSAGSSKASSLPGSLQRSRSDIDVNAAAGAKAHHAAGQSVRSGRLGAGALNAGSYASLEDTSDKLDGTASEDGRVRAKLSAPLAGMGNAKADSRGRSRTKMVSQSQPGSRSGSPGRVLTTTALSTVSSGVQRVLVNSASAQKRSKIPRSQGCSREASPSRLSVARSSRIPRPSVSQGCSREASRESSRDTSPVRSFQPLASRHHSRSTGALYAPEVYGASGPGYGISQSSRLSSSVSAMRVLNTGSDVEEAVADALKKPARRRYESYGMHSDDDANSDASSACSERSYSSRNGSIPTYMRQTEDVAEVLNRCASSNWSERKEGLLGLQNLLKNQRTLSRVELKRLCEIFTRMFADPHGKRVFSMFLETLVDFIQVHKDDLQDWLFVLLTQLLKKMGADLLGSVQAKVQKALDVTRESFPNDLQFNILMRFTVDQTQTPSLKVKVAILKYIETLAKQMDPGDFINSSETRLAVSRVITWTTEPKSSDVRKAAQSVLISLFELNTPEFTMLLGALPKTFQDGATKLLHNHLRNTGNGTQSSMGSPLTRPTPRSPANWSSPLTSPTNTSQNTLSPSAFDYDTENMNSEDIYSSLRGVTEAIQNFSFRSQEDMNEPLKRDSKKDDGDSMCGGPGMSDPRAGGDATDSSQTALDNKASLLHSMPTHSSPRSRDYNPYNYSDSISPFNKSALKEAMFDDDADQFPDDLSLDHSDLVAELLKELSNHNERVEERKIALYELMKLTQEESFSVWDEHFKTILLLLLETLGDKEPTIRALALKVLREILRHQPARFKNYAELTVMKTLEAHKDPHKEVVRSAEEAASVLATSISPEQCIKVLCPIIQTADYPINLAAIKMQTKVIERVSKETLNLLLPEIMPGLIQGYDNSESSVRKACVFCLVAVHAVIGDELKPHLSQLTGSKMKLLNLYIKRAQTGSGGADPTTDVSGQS
Target,log2 fold change (erlotinib),log2 fold change [1],log2 fold change [2],log2 fold change [3],log2 fold change [4],log2 fold change [5],log2 fold change [6],log2 fold change [7],log2 fold change [8],log2 fold change (IRAK-1-4 Inhibitor I),log2 fold change [9],log2 fold change (ralimetinib),log2 fold change [10],log2 fold change [11],log2 fold change [12],log2 fold change (pinometostat),log2 fold change [13],log2 fold change [14],log2 fold change [15],log2 fold change (ibrutinib)
C19orf54 (UniProt Q5BKX5),-0.094,-0.054,0.024,0.008,-0.005,-0.024,0.026,-0.027,-0.543 (active),0.008,0.045,0.019,-0.003,-0.022,0.08,-0.016,-0.054,,,
CLCN3 (UniProt P51790),-0.024,0.079,-0.053,-0.045,0.023,-0.01,-0.03,-0.032,0.055,0.014,-0.062,-0.076,0.015,-0.05,-0.039,-0.031,-0.053,0.07,-0.045,
CLPX (UniProt O76031),-0.062,0.056,0.01,0.004,-0.009,-0.008,-0.034,-0.03,-0.003,0.002,0.006,-0.03,-0.02,0.048,-0.055,-0.026,0.012,0.036,0.004,
CDK2AP2 (UniProt O75956),-0.142,-0.007,0.037,0.043,0.063,0.007,0,,,-0.087,0.094,0,-0.077,0.258,-0.438 (active),-0.135,,0.103,0.03,0.011
CEBPZOS (UniProt A8MTT3),-0.017,0.084,,0.015,0.039,0.03,0.057,0.05,-0.03,-0.034,0.003,-0.076,,0.018,-0.059,-0.026,0,0.074,0.02,-0.095
CNN3 (UniProt Q15417),0.013,0.158,0.064,-0.088,0.054,,0.016,0.041,-0.116,,-0.007,,-0.138,-0.17,,,0.012,0.056,0.058,-0.067
CNOT4 isoform 9 (UniProt O95628),-0.011,-0.022,,0.047,0.089,0.053,0.245,0.175,0.455,0.09,0.189,0.128,,-0.068,0.015,-0.028,0.202,0.018,-0.024,0.089
CLASP2 (UniProt O75122),0.089,-0.078,,0.082,-0.211,0.286,-0.106,,,0.027,-0.852,-0.067,,0.086,0.161,0.057,,0.133,0.116,
CMTM3 (UniProt Q96MX0),0.032,-0.055,0.166,-0.044,0.034,,-0.007,0.002,0.051,0.021,0.003,,-0.108,0.068,,0,-0.062,0.066,0.12,0.014
CLTB (UniProt P09497),0.106,-0.042,0.038,-0.05,-0.02,0.069,0.028,0.008,0.023,0.053,0.089,0.061,-0.021,0.024,-0.067,-0.07,-0.007,0.039,0,
"CLUH, A0A494C0R8",-0.008,-0.081,0.253,-0.107,0.127,-0.081,0.03,0.07,0.05,-0.016,0.508 (active),-0.125,-0.231,-0.257,0.199,-0.044,0.046,0.235,-0.058,
CLINT1 isoform 3 (UniProt Q14677),0.016,-0.134,-0.097,-0.036,0.026,-0.03,-0.042,-0.044,0.042,,0.135,0.139,0.102,0.103,0.04,0.047,0.022,0.05,-0.002,
CCNC (UniProt P24863),-0.056,-0.077,-0.122,-0.026,0.096,-0.001,0.209,,,0.071,0.595 (active),-0.027,0.053,0.041,0.071,-0.058,,0.256,,-0.082
COX17 (UniProt Q14061),-0.032,-0.064,0.375,-0.009,0.035,0.207,0.404,-0.117,0,-0.14,-0.052,0.41,-0.158,0.019,-0.196,-0.014,0.086,,0.241,
CCND3 (UniProt P30281),-0.028,-0.025,-0.081,0.036,0.143,0.047,-0.001,0.09,-0.043,,0.078,-0.076,0,-0.303,0.341,,-0.088,0.289,,-0.063
CENPE (UniProt Q02224),0.268,0.525,,-0.096,-0.875 (active),0.072,0.444,0.011,0.032,0.046,0.431,0.119,,0.211,0.11,-0.002,0.101,0.098,,-0.184
CLN5 (UniProt O75503),0.146,-0.049,0.063,0.103,0.023,,0.15,-0.02,-0.285,0.023,-0.03,,0.001,-0.62,,-0.062,-0.028,0.016,-0.039,
CHAF1A (UniProt Q13111),-0.046,-0.014,-0.121,0.053,0.027,-0.047,-0.114,,,0,-0.118,0.056,0.067,-0.066,0.08,-0.028,,0.135,-0.042,-0.143
